# Reference: PubChem BioAssay (NCI)
# Values joined by “and” are separate entries in the source; they are usually repeats but may differ in a detail not shown here. Equal entries are not always repeated. Compounds without any hit were thinned out: in the full panel of roughly 83,000, 20% have a hit.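 Results are percent growth after 48 hours of single-concentration exposure. 100 means growth as in untreated cells, lower positive values show inhibition; negative values down to -100 show cell death.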 Active and inactive are the calls of the source. How the source made its calls: active means growth percent below 10; inactive means the rest.
# How the values were obtained:
# Test in all cases: NCI-60 one-dose screen, 48 h (100 = growth as untreated, 0 = no growth, -100 = all killed)
# DU-145 prostate = tested on: DU-145 prostate
# K-562 leukemia = tested on: K-562 leukemia
# MALME-3M melanoma = tested on: MALME-3M melanoma
# MDA-MB-231 breast = tested on: MDA-MB-231 breast
# RXF 393 renal = tested on: RXF 393 renal
# SF-268 CNS = tested on: SF-268 CNS
# SF-295 CNS = tested on: SF-295 CNS
# SF-539 CNS = tested on: SF-539 CNS
# UACC-257 melanoma = details: 10 µM unless noted
# M14 melanoma = tested on: M14 melanoma
structure (smiles),measurement,setting,value
NC(=S)N/N=C\c1nccc2c(C(F)(F)C(F)(F)C(F)(F)F)cccc12,growth,DU-145 prostate; 10 µM unless noted,1.56% (active)
same,growth,K-562 leukemia; 10 µM unless noted,4.7% (active)
same,growth,MALME-3M melanoma; 10 µM unless noted,-3.69% (active)
same,growth,MDA-MB-231 breast; 10 µM unless noted,36.9% (inactive)
same,growth,RXF 393 renal; 10 µM unless noted,-11.7% (active)
same,growth,SF-268 CNS; 10 µM unless noted,13% (inactive)
same,growth,SF-295 CNS; 10 µM unless noted,7.4% (active)
same,growth,SF-539 CNS; 10 µM unless noted,-10.3% (active)
same,growth,UACC-257 melanoma,-18.2% (active)
same,growth,M14 melanoma; 10 µM unless noted,-19.2% (active)
Nc1nc(N)c2nc(CNc3ccc(C(=O)NC(CCC(=O)O)C(=O)O)cc3)cnc2n1 (configuration not stated),growth,DU-145 prostate; 10 µM unless noted,28.2% (inactive) and 21.8% (inactive)
same,growth,K-562 leukemia; 10 µM unless noted,18.7% (inactive) and 32% (inactive)
same,growth,MALME-3M melanoma; 10 µM unless noted,47.8% (inactive) and 48.3% (inactive)
same,growth,MDA-MB-231 breast; 10 µM unless noted,78.1% (inactive) and 60.1% (inactive)
same,growth,RXF 393 renal; 10 µM unless noted,48% (inactive) and 76.4% (inactive)
same,growth,SF-268 CNS; 10 µM unless noted,26.6% (inactive) and 27.3% (inactive)
same,growth,SF-295 CNS; 10 µM unless noted,26% (inactive) and 12.9% (inactive)
same,growth,SF-539 CNS; 10 µM unless noted,21.3% (inactive) and 18.4% (inactive)
same,growth,UACC-257 melanoma,57.8% (inactive) and 52.2% (inactive)
same,growth,M14 melanoma; 10 µM unless noted,10.8% (inactive) and 9.2% (active)
O=[N+]([O-])c1ccc2c(N=Nc3ccc4ccccc4c3O)c(O)cc(S(=O)(=O)O)c2c1,growth,DU-145 prostate; 10 µM unless noted,104% (inactive)
same,growth,K-562 leukemia; 10 µM unless noted,96.3% (inactive)
same,growth,MALME-3M melanoma; 10 µM unless noted,99.9% (inactive)
same,growth,MDA-MB-231 breast; 10 µM unless noted,74.2% (inactive)
same,growth,RXF 393 renal; 10 µM unless noted,97% (inactive)
same,growth,SF-268 CNS; 10 µM unless noted,72.4% (inactive)
same,growth,SF-295 CNS; 10 µM unless noted,102% (inactive)
same,growth,SF-539 CNS; 10 µM unless noted,96.9% (inactive)
same,growth,UACC-257 melanoma,99.2% (inactive)
same,growth,M14 melanoma; 10 µM unless noted,80.7% (inactive)
N#CSCc1ccc(CSC#N)c(Cl)c1,growth,DU-145 prostate; 10 µM unless noted,42.5% (inactive)
same,growth,K-562 leukemia; 10 µM unless noted,33.8% (inactive)
same,growth,MALME-3M melanoma; 10 µM unless noted,54.3% (inactive)
same,growth,MDA-MB-231 breast; 10 µM unless noted,52.5% (inactive)
same,growth,RXF 393 renal; 10 µM unless noted,72.2% (inactive)
same,growth,SF-268 CNS; 10 µM unless noted,65.8% (inactive)
same,growth,SF-295 CNS; 10 µM unless noted,102% (inactive)
same,growth,SF-539 CNS; 10 µM unless noted,58.8% (inactive)
same,growth,UACC-257 melanoma,67.6% (inactive)
same,growth,M14 melanoma; 10 µM unless noted,50.7% (inactive)
O=C(Nc1cccc(Br)c1)Oc1cccc2cccnc12,growth,DU-145 prostate; 10 µM,115% (inactive)
same,growth,DU-145 prostate; 100 µM,35.6% (inactive)
same,growth,K-562 leukemia; 10 µM,109% (inactive)
same,growth,K-562 leukemia; 100 µM,12.6% (inactive)
same,growth,MALME-3M melanoma; 10 µM,114% (inactive)
same,growth,MALME-3M melanoma; 100 µM,7.15% (active)
same,growth,MDA-MB-231 breast; 10 µM,98.4% (inactive)
same,growth,MDA-MB-231 breast; 100 µM,15.1% (inactive)
same,growth,RXF 393 renal; 10 µM,106% (inactive)
same,growth,RXF 393 renal; 100 µM,55.6% (inactive)
same,growth,SF-268 CNS; 10 µM,107% (inactive)
same,growth,SF-268 CNS; 100 µM,20.9% (inactive)
same,growth,SF-295 CNS; 10 µM,97.4% (inactive)
same,growth,SF-295 CNS; 100 µM,9.21% (active)
same,growth,SF-539 CNS; 10 µM,97.1% (inactive)
same,growth,SF-539 CNS; 100 µM,9.58% (active)
same,growth,UACC-257 melanoma,7.41% [100 µM] (active)
same,growth,M14 melanoma; 10 µM,99.4% (inactive)
same,growth,M14 melanoma; 100 µM,16% (inactive)
COC(=O)Nc1nc2ccc(C(=O)c3ccccc3)cc2[nH]1,growth,DU-145 prostate; 10 µM unless noted,26.8% (inactive) and -20.2% (active) and -19.3% (active)
same,growth,K-562 leukemia; 10 µM unless noted,6.5% (active) and 4.72% (active) and 4.39% (active)
same,growth,MALME-3M melanoma; 10 µM unless noted,26.5% (inactive) and 58.6% (inactive) and 54.1% (inactive)
same,growth,MDA-MB-231 breast; 10 µM unless noted,51.3% (inactive) and 25.5% (inactive) and 38% (inactive)
same,growth,RXF 393 renal; 10 µM unless noted,-12.3% (active) and -5.96% (active)
same,growth,SF-268 CNS; 10 µM unless noted,53.7% (inactive) and 21.3% (inactive) and 27.4% (inactive)
same,growth,SF-295 CNS; 10 µM unless noted,0.877% (active) and -10.3% (active) and -13.1% (active)
same,growth,SF-539 CNS; 10 µM unless noted,2.99% (active) and -28.1% (active) and -34% (active)
same,growth,UACC-257 melanoma,61% (inactive) and 77.2% (inactive) and 69.8% (inactive)
same,growth,M14 melanoma; 10 µM unless noted,-24.2% (active) and 0.911% (active) and 20.7% (inactive)
COc1cc(NS(C)(=O)=O)ccc1Nc1c2ccccc2nc2ccccc12,growth,DU-145 prostate; 10 µM unless noted,-34.4% [2.5 µM] (active)
same,growth,K-562 leukemia; 2.5 µM,29.2% (inactive)
same,growth,K-562 leukemia; 10 µM,0.97% (active) and 16.8% (inactive) and 23.4% (inactive)
same,growth,MALME-3M melanoma; 2.5 µM,43.4% (inactive)
same,growth,MALME-3M melanoma; 10 µM,-25.4% (active) and 20.4% (inactive) and 25.4% (inactive)
same,growth,MDA-MB-231 breast; 10 µM unless noted,98.2% [2.5 µM] (inactive)
same,growth,RXF 393 renal; 10 µM unless noted,6.88% [2.5 µM] (active)
same,growth,SF-268 CNS; 2.5 µM,35.1% (inactive)
same,growth,SF-268 CNS; 10 µM,25.1% (inactive) [middle of 4 runs]
same,growth,SF-295 CNS; 10 µM unless noted,3.7% [2.5 µM] (active)
same,growth,SF-539 CNS; 10 µM unless noted,-34.3% [2.5 µM] (active)
same,growth,UACC-257 melanoma,5.31% [2.5 µM] (active)
same,growth,M14 melanoma; 10 µM unless noted,8.39% (active) [middle of 4 runs]
O=C1N[C@H]2[C@H](CS[C@H]2CCCCC(=O)N(CCP(c2ccccc2)c2ccccc2)CCP(c2ccccc2)c2ccccc2)N1,growth,DU-145 prostate; 10 µM unless noted,95.6% (inactive)
same,growth,K-562 leukemia; 10 µM unless noted,69.3% (inactive)
same,growth,MALME-3M melanoma; 10 µM unless noted,91.7% (inactive)
same,growth,MDA-MB-231 breast; 10 µM unless noted,80.9% (inactive)
same,growth,RXF 393 renal; 10 µM unless noted,96.5% (inactive)
same,growth,SF-268 CNS; 10 µM unless noted,88.8% (inactive)
same,growth,SF-295 CNS; 10 µM unless noted,83.6% (inactive)
same,growth,SF-539 CNS; 10 µM unless noted,99.5% (inactive)
same,growth,UACC-257 melanoma,79.6% (inactive)
same,growth,M14 melanoma; 10 µM unless noted,97.3% (inactive)
CCC1OC(OC)C=CC1=O (configuration not stated),growth,DU-145 prostate; 10 µM unless noted,107% (inactive)
same,growth,K-562 leukemia; 10 µM unless noted,87.2% (inactive)
same,growth,MALME-3M melanoma; 10 µM unless noted,99.9% (inactive)
same,growth,MDA-MB-231 breast; 10 µM unless noted,106% (inactive)
same,growth,RXF 393 renal; 10 µM unless noted,113% (inactive)
same,growth,SF-268 CNS; 10 µM unless noted,108% (inactive)
same,growth,SF-295 CNS; 10 µM unless noted,98.1% (inactive)
same,growth,SF-539 CNS; 10 µM unless noted,101% (inactive)
same,growth,UACC-257 melanoma,117% (inactive)
same,growth,M14 melanoma; 10 µM unless noted,104% (inactive)
O=C1c2ccccc2C(=O)c2sc(Nc3ccc(Cl)cc3)nc21,growth,DU-145 prostate; 10 µM unless noted,-78.3% (active)
same,growth,K-562 leukemia; 10 µM unless noted,4.83% (active)
same,growth,MALME-3M melanoma; 10 µM unless noted,-79.6% (active)
same,growth,MDA-MB-231 breast; 10 µM unless noted,6.43% (active)
same,growth,RXF 393 renal; 10 µM unless noted,17% (inactive)
same,growth,SF-268 CNS; 10 µM unless noted,42% (inactive)
same,growth,SF-295 CNS; 10 µM unless noted,98.4% (inactive)
same,growth,SF-539 CNS; 10 µM unless noted,2.24% (active)
same,growth,UACC-257 melanoma,-16% (active)
same,growth,M14 melanoma; 10 µM unless noted,-2.34% (active)
